Results as given in PubChem BioAssay (EPA / NIEHS).
Activity calls are given as the source filed them. Rule for the calls: active = hit-call score of the fitted dose curve at least 0.9, where 1 is the maximum; inactive = score below 0.9.

Experiment: CCTE_Shafer_MEA_acute_cross_correlation_area: CCTE's Neural Acute Assay for Area of Cross Correlation, Shafer Lab (AID 2284024);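 note: curves fitted for loss of cross-correlation area so actives lower synchrony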
Experimental: CCTE_Shafer_MEA_acute assay is conducted using Axion Biosystems 48 well microelectrode array (MEA) plates and Maestro recording system. Each well of the MEA plate contains a grid of 16 microelectrodes embedded in the culture surface. Electrically active cells, such as neurons, can be cultured over the electrodes, and electrical activity in these cells can be recorded extracellularly. The spontaneous firing of neurons is captured from each electrode on a microsecond timescale providing both temporally and spatially precise data. […] The CCTE_Shafer_MEA_acute assay uses primary cultures of rat cortical neurons. As these cultures mature over time, neural networks develop functional activity and form cohesive networks in which electrical activity can be highly coordinated. Baseline 40-minute recordings are made on days post-plating 13 or 15, followed by a secondary 40-minute recording after chemical exposure.CCTE_Shafer_MEA_acute_cross_correlation_area is a component of the CCTE_Shafer_MEA_acute assay. It measures the area under the well-wide pooled inter-electrode cross-correlation of action potential firing (not normalized to auto-correlations) within a window centered around 0 for the phase lag during a recording in a microelectrode array (MEA) using Axion Biosystems Maestro 768 channel amplifier with the AxIS adaptive spike detector. The recordings before and after chemical treatment are used to calculate a percent change in the cross correlation area in each well.Data from the assay component CCTE_Shafer_MEA_acute_cross_correlation_area was analyzed into 1 assay endpoint. This assay endpoint, CCTE_Shafer_MEA_acute_cross_correlation_area, was analyzed in the negative analysis fitting direction relative to DMSO as the negative control and baseline of activity. Using a type of functional reporter, gain or loss-of-signal activity can be used to understand electrical activity.
Spontaneous activity in the cortical cultures was recorded using an Axion Biosystems Maestro 768 channel amplifier and Axion Integrated Studios (AxIS) v1.8 (or later) software. The amplifier recorded from all channels simultaneously (gain = 1200 x; sampling rate = 12.5 kHz/channel): raw signals were filtered with a Butterworth band-pass filter (300-5000 Hz), which filters out slower local field potentials leaving only fast potentials, i.e., "spikes", arising from extracellular currents associated with action potentials (Pine 2006; Wheeler and Nam 2011). On-line spike detection of filtered signals was conducted with the AxIS adaptive spike detector, using a threshold of 8x the root mean squared (rms) noise on each channel. Any electrodes with rms noise levels greater than 5 uV were grounded (e.g., no data were recorded). Once grounded, an electrode was grounded for the duration of the experiment. All recordings were conducted at 37 C. Wells were deemed usable if on the day of the exposure >/= 10 electrodes were active (defined as >/= 5 spikes/min). On DIV 13 or 15, a minimum of three wells from one cortical culture preparation were treated with each compound (0.03-40 uM). Prior to recording baseline activity, each mwMEA plate was placed in the Maestro at 37 C and allowed to sit for 20 min while firing rates stabilized. Baseline activity (40 min) was recorded before the addition of each compound. An additional 40 min of spontaneous activity was recorded in the presence of each compound. Changes in network parameters relative to baseline were assessed following compound treatment.

| SMILES | outcome | AC50 |
| --- | --- | --- |
| CC(C)NCC(O)c1ccc(O)c(O)c1 (configuration not stated) | inactive | – |
| Cc1cc(Cc2ccc(N)c(C)c2)ccc1N | inactive | – |
| Nc1nc(=S)c2[nH]cnc2[nH]1 | inactive | – |
| CN(C)C(=O)NC1(c2ccccc2)CCN(CCC[C@]2(c3ccc(Cl)c(Cl)c3)CCCN(C(=O)c3ccccc3)C2)CC1 | – | 1.18 nM (active) |
| CC1=C(C)S(=O)(=O)CCS1(=O)=O | inactive | – |
| CC(C)COC(=O)CCCCC(=O)OCC(C)C | inactive | – |
| CSc1ccc(Oc2ccc(S(N)(=O)=O)cc2CN(C)C)cc1C | inactive | – |
| Cc1c(C)c2c(c(C)c1O)CCC(C)(COc1ccc(CC3SC(=O)NC3=O)cc1)O2 (configuration not stated) | inactive | – |
| OCC(CO)n1cnc(-c2ccc(F)cc2)c1-c1ccnc(Oc2ccccc2)n1 | – | 3900 nM (active) |
| CCCCC(CC)COP(=O)(OCC(CC)CCCC)OCC(CC)CCCC (configuration not stated) | inactive | – |
| C/C=C/c1ccc(OC)cc1 | inactive | – |
| CCc1cc(C2=C(C(=O)O)N(c3ccccc3C(F)(F)F)S(=O)(=O)c3ccccc32)cc2c1OCO2 | inactive | – |
| COc1ccc(OC(F)(F)F)cc1CN[C@H]1CCCN[C@H]1c1ccccc1 | inactive | – |
| O=C1OC(c2ccc(O)cc2)(c2ccc(O)cc2)c2ccccc21 | inactive | – |
| Cc1ccc(C(C)(C)C)c(O)c1 | inactive | – |
| CC(N)=O | inactive | – |
| O=C(N[C@@H](c1ccccc1)[C@@H]1CCCCN1)c1cccc(C(F)(F)F)c1Cl | – | 1990 nM (active) |
| NC(=Nc1ccccc1)Nc1ccccc1 | inactive | – |
| COC(=O)[C@H]1[C@H]2C[C@@H]3c4[nH]c5cc(OC)ccc5c4CCN3C[C@H]2C[C@@H](OC(=O)c2cc(OC)c(OC)c(OC)c2)[C@@H]1OC | inactive | – |
| Oc1ccc(O)cc1 | inactive | – |
| Cc1cc(SC2=C(O)C[C@@](CCc3ccc(N)cc3)(C(C)C)OC2=O)c(C(C)(C)C)cc1CO | – | 20000 nM (active) |
| CCCC(=O)O | inactive | – |
| CCN(CC)CCOc1ccc(C(=C(Cl)c2ccccc2)c2ccccc2)cc1 | inactive | – |
| CN(C)C(=O)NC1(c2ccccc2)CCN(CC[C@@]2(c3ccc(F)c(F)c3)CN(C(=O)c3ccccc3)CCO2)CC1 | inactive | – |
| O=C(O)CN(CC(=O)O)CC(=O)O | inactive | – |
| Cc1ccc(-c2cc(C(F)(F)F)nn2-c2ccc(S(N)(=O)=O)cc2)cc1 | inactive | – |
| c1ccc2occc2c1 | inactive | – |
